Each structure is given as a SMILES string. Records with an inconclusive call do not appear. Unmarked numbers belong to inactive results. Active and inactive are the calls of the source. Calls come from the whole dose curve; as a rule, active = well fitted curve in the direction sought with a large enough effect; inconclusive = small, poorly fitted or top-dose-only effect, or another doubt; inactive = no such curve, though single readings can be large; an effect the other way counts as inactive or inconclusive.

This passage reports Potency results from PubChem BioAssay (NCATS).

Assay [1] can be described thus: qHTS Screen of the MIPE 4.0 Collection Against Ewings Sarcoma (TC32) (AID 1259256). Note: nearly all actives have a fitted effect of over 45% in size. In a few lines:
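Log-phase cells in RPMI with 5% FBS attached for 4 h, then received compounds as a titration for 48 h at 37C, 5% CO2. Viability was read by CellTiter-Glo luminescence and normalized to DMSO and no-cell wells.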
(In general: Quantitative high-throughput screening tests each substance at several concentrations.)

Assay [2] can be described thus: P-glycoprotein substrates identified in KB-8-5-11 adenocarcinoma cell line, qHTS therapeutic library screen (AID 1346987). Note: nearly all actives have a fitted effect of over 65% in size. In a few lines:
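Luminescence from CellTiter-Glo, read 5 min after addition, quantified survival of KB-8-5-11 (P-gp-overexpressing) cells exposed to compounds for 72 h. AC50 was derived from concentration-response curves.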

Assay [3] in a line: NS1 protein of Zika virus - qHTS assay to identify small molecule inhibitors in human HEK 293 cells (AID 1347053). Note: nearly all actives have a fitted effect of over 55% in size. In a few lines: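 Read-out is a two-antibody TR-FRET for ZIKV NS1, normalized between uninfected cells and infected cells. Compound added 1 h before MR766 infection at MOI 0.5; human HEK 293 cells incubated 24 h, 37 C.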
The nature of assay [4]: qHTS of pediatric cancer cell lines to identify multiple opportunities for drug repurposing: Primary screen for TC32 cells (AID 1347089). Note: nearly all actives have a fitted effect of over 60% in size. In a few lines: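 In the primary qHTS, MIPE compounds were tested at 11 concentrations (0.78 nM to 46 µM) and NPC compounds at 8 (0.59 nM to 46 µM) on TC32 cells for 48 h. CellTiter-Glo luminescence gave viability.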
Assay [5] in a line: qHTS of pediatric cancer cell lines to identify multiple opportunities for drug repurposing: Primary screen for SJ-GBM2 cells (AID 1347091). In a few lines: (§1)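 Viability measured as metabolically active cells via CellTiter-Glo luminescence following 48 hours of compound exposure, 11-point dilutions in confirmatory testing. 500-1,000 cells/well plated 5 hours before dosing; controls were DMSO and 2.3 µM bortezomib.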

Assay [6] in a line: qHTS of pediatric cancer cell lines to identify multiple opportunities for drug repurposing: Primary screen for A673 cells (AID 1347092). Note: nearly all actives have a fitted effect of over 45% in size. In short, it runs like this:
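48 h compound exposure, A673, 500-1,000 cells/well, 37 degrees C/5% CO2. MIPE: 11-point, 0.78 nM-46 µM; NPC: 8-point, 0.59 nM-46 µM (final). Readout CellTiter-Glo luminescence after 15 min RT.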

The nature of assay [7]: qHTS of pediatric cancer cell lines to identify multiple opportunities for drug repurposing: Primary screen for BT-37 cells (AID 1347094). In a few lines:
(§2)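 CRCs from 8- or 11-point titrations (lowest final 0.59 nM NPC, 0.78 nM MIPE). Cell viability: CellTiter-Glo after 48 h incubation, 15 min room-temperature development, luminescence imaging.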

The nature of assay [8]: qHTS of pediatric cancer cell lines to identify multiple opportunities for drug repurposing: Primary screen for NB-EBc1 cells (AID 1347095). In a few lines: as §2
Assay [9] is described as follows: qHTS of pediatric cancer cell lines to identify multiple opportunities for drug repurposing: Primary screen for Saos-2 cells (AID 1347097). Note: nearly all actives have a fitted effect of over 40% in size. In a few lines:
as §2

Assay [10] is described as follows: qHTS of pediatric cancer cell lines to identify multiple opportunities for drug repurposing: Primary screen for SK-N-SH cells (AID 1347098). Note: nearly all actives have a fitted effect of over 65% in size. In a few lines:
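Cells (500-1,000/well) rested 5 h, then received compounds for 48 h; metabolically active cells were measured by CellTiter-Glo luminescence. Final concentrations spanned up to 46 µM (MIPE, 11-point) or 0.59 nM-46 µM (NPC, 8-point) in primary screens, 11-point in follow-ups.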

A short description of assay [11]: qHTS of pediatric cancer cell lines to identify multiple opportunities for drug repurposing: Primary screen for NB1643 cells (AID 1347099). Note: nearly all actives have a fitted effect of over 50% in size. In short, it runs like this:
as §2

The nature of assay [12]: qHTS of pediatric cancer cell lines to identify multiple opportunities for drug repurposing: Primary screen for LAN-5 cells (AID 1347100). In a few lines:
(§3)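 Viability after 48 h compound treatment at 37C, 500-1,000 cells/well, read as ATP luminescence with CellTiter-Glo. Primary screens used 11-point (MIPE, 0.78 nM-46 µM) or 8-point (NPC, 0.59 nM-46 µM) final concentrations; follow-up screens used 11-point dilutions.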

Assay [13] can be described thus: qHTS of pediatric cancer cell lines to identify multiple opportunities for drug repurposing: Primary screen for SK-N-MC cells (AID 1347093). In short, it runs like this: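 Metabolically active cells were quantified by ATP-dependent luminescence (CellTiter-Glo, 15 min at room temperature) following 48 h treatment. Cells had been plated at 500-1,000 per well and settled for 5 h beforehand.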

Assay [14] is described as follows: qHTS of pediatric cancer cell lines to identify multiple opportunities for drug repurposing: Primary screen for U-2 OS cells (AID 1347096). Note: nearly all actives have a fitted effect of over 50% in size. In short, it runs like this:
as §3

The nature of assay [15]: qHTS of pediatric cancer cell lines to identify multiple opportunities for drug repurposing: Primary screen for DAOY cells (AID 1347090). Note: nearly all actives have a fitted effect of over 55% in size. In short, it runs like this: as §1
Potency is the fitted concentration of half-maximal effect.

In the case of `CC[C@@]1([C@@H]2O[C@@H]([C@H]3O[C@@](O)(CO)[C@H](C)C[C@H]3C)C[C@H]2C)CC[C@H]([C@]2(C)CC[C@]3(C[C@H](O)[C@@H](C)[C@@H]([C@@H](C)[C@@H](OC)[C@H](C)C(=O)O)O3)O2)O1`, the Potency is 0.162 µM (active) in assay [1]; 0.911 µM (active) in [2]; 1.29 µM (active) in assay [3]; 1.61 µM (active) in [4]; 0.288 µM (active) in assay [5]; 0.162 µM (active) in assay [6]. Also, the Potency was 0.15 µM (active) in assay [7]; 0.182 µM (active) in assay [8]; 6.45 µM (active) in assay [9]; 10.5 µM (active) in assay [10]; 0.457 µM (active) in [11]; 0.129 µM (active) in assay [12].
As for `CCNC(=O)c1cc2c(-c3cc(OCCN4CCCC4)c(Cl)cc3Cl)nc(N)nc2s1`, the Potency is 0.59 µM (active) in assay [1]; 5.26 µM (active) in assay [2]; 3.7 µM (active) in assay [4]; 2.09 µM (active) in [5]; 1.18 µM (active) in assay [6]; 2.64 µM (active) in assay [13]. Further, the Potency was 0.935 µM (active) in [8]; 3.72 µM (active) in assay [9]; 3.04 µM (active) in assay [10]; 2.64 µM (active) in [11]; 1.48 µM (active) in assay [12]. In addition, the Potency entry in assay [3] and in assay [14] was “inactive” in each case.
Take `O=[N+]([O-])c1cn2c(n1)OC[C@@H](OCc1ccc(OC(F)(F)F)cc1)C2`: the Potency in assay [1] was 8.33 µM (active). Further, the Potency entry in assay [2], in assay [3], in assay [4], in [5], in assay [6] and in [13] was “inactive” each time. Further, the Potency result in assay [7], in assay [8], in [14], in assay [9], in [11] and in [12] was “inactive” in each case.
For `C[C@]12CC[C@@H]3c4ccc(O)cc4CC[C@H]3[C@H]1CC[C@H]2O`, the Potency in assay [1] is 16.6 µM (active); in [2] it was 7.43 µM (active); in assay [15] it was 18.7 µM (active); in assay [6] it was 2.96 µM (active); in assay [13] it was 10.5 µM (active); in assay [7] it was 27.3 µM (active). The Potency in [8] was 9.35 µM (active); in assay [9], 16.6 µM (active); in [11], 4.18 µM (active); in assay [12] it was 9.35 µM (active). Besides, the Potency entry in assay [3] and in assay [4] was “inactive” each time.
In the case of `O=C1NC(=O)[C@@H](c2cn3c4c(cccc24)CCC3)[C@H]1c1c[nH]c2ccccc12`, the Potency in [1] is 0.166 µM (active); in assay [2], 0.469 µM (active); in assay [3], 6.62 µM (active); in [4] it was 2.34 µM (active); in [5] it was 0.0833 µM (active); in [6] it was 0.235 µM (active). Besides, the Potency in assay [13] is 0.0469 µM (active); in assay [7], 2.17 µM (active); in [8], 0.0469 µM (active); in assay [9], 0.148 µM (active); in [12], 0.332 µM (active). Moreover, the Potency entry in assay [10] was “inactive”.
Turning to `c1coc(CNc2ncnc3nc[nH]c23)c1`, the Potency entry in assay [1], in assay [2], in [3], in [4], in assay [15] and in assay [6] was “inactive” each time. Also, the Potency result in assay [13], in [7], in assay [8], in assay [14], in assay [9] and in [10] was “inactive” in each case. The Potency result in assay [11] and in assay [12] was “inactive” each time.
Turning to `CN1C(C(=O)Nc2ccccn2)=C(O)c2sc(Cl)cc2S1(=O)=O`, the Potency was 5.26 µM (active) in assay [1]; 2.96 µM (active) in assay [6]; 4.69 µM (active) in assay [13]; 16.6 µM (active) in [8]; 9.61 µM (active) in [10]; 18.7 µM (active) in assay [11]. The Potency entry in assay [2], in assay [3], in assay [4], in [5] and in [14] was “inactive” each time.
On to `Cc1onc(-c2ccccc2)c1C(=O)N[C@@H]1C(=O)N2[C@@H](C(=O)O)C(C)(C)S[C@@H]12`, for which the Potency entry in assay [1], in assay [2], in [3], in assay [4], in assay [15] and in assay [6] was “inactive” in each case. The Potency entry in assay [13], in assay [7], in assay [8], in assay [14], in assay [9] and in [10] was “inactive” each time. Further, the Potency result in assay [11] and in [12] was “inactive” each time.
Turning to `CN(C)c1ccc2cc(C(=O)N[C@@H](CCCN=C(N)CCl)C(=O)NCc3ccccc3)ccc2c1`, the Potency is 7.43 µM (active) in assay [1]; 7.43 µM (active) in assay [15]; 3.32 µM (active) in [13]; 23.5 µM (active) in assay [8]; 14.8 µM (active) in assay [9]; 21.5 µM (active) in assay [10]. The values for the Potency in assay [11] and in [12] were 14.8 µM (active) and 1.05 µM (active), respectively. Moreover, the Potency result in [2], in assay [3] and in assay [4] was “inactive” throughout.
In the case of `CCn1c(=O)c2c(nc(C=Cc3ccc(OC)c(OC)c3)n2C)n(CC)c1=O`, the Potency result in [1], in assay [2], in assay [3], in [4], in assay [5] and in [7] was “inactive” each time. Besides, the Potency result in assay [8], in assay [14], in assay [9] and in [12] was “inactive” each time. The Potency in assay [13] was 18.7 µM (active).
Regarding `O=C(CCCCCCC(=O)Nc1cccnc1)NO`, the Potency in assay [1] was 5.26 µM (active); in assay [2], 18.7 µM (active); in [4] it was 20.8 µM (active); in assay [5], 7.43 µM (active); in [6], 11.8 µM (active); in assay [13], 2.96 µM (active). The Potency in [7] is 19.3 µM (active); in [8], 4.18 µM (active); in assay [14], 11.8 µM (active); in assay [9], 13.2 µM (active); in assay [10], 6.07 µM (active); in assay [11], 2.96 µM (active). For the same compound, the Potency in assay [12] was 2.64 µM (active). The Potency result in assay [3] was “inactive”.
Consider `COc1cc(C(C)C)c(Oc2cnc(NC(CO)CO)nc2N)cc1I`, for which the Potency in assay [1] was 1.48 µM (active); in assay [6], 0.372 µM (active); in assay [13], 1.05 µM (active); in assay [8], 26.4 µM (active); in [11], 2.96 µM (active). In addition, the Potency entry in assay [2], in assay [3], in assay [4], in [5], in assay [7] and in assay [12] was “inactive” throughout.
With `COc1ccc(Nc2nccc(NCCO)n2)cc1`, the Potency result in assay [1], in assay [2], in [3], in [4], in assay [15] and in assay [6] was “inactive” throughout. In addition, the Potency entry in [7], in assay [8], in assay [14], in [9], in [10] and in assay [12] was “inactive” in each case.
